DT40 TDP1 CPT = DT40-hTDP1 cell growth loss with CPT. AID 686979. Potency, µM (series often up to 46.2 µM), for the others: at the top dose activity change, negative = growth inhibition, actives largely listed as inhibitors. chicken DT40 Tdp1-/-;hTDP1 cells + 20 nM CPT, ATP luminescence, 48 h. 420,000 compounds, 12% hits; further: potency means the concentration at half of the fitted maximal effect; on the % scale 0 is the no-effect control and ±100 the full control effect; nearly all actives have a fitted effect of over 55% in size
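Chicken DT40 Tdp1-/- cells stably complemented with human TDP1 were seeded at 400 cells/well in medium containing 20 nM camptothecin, exposed to pin-transferred compounds, and grown at 37 °C for at least 48 hr. Viability was read as ATP luminescence.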
IL-1B inflam inh = inflammasome signaling inhibition, IL-1 beta readout; THP-1 LPS/ATP IL-1B secretion, AlphaLISA, 16 h; active compounds read low; activity change, % at 57.5 µM; 360,000 compounds, 4.7% hits; AID 743279; in the data active means activity change below about -50%; inconclusive means mostly about -30% to -49%; further: on the % scale 0 is the no-effect control and ±100 the full control effect
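Secreted IL-1B measured by AlphaLISA bead assay after 16 h compound exposure of THP-1 cells; compounds (final up to 57.5 uM) added 1 h before LPS (250 ng/mL) and ATP (1.25 mM) stimulation; lower signal means less secretion.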
S-ASM inh = inhibitors of human secretory acid sphingomyelinase. placental ASM, HMU-PC fluorogenic substrate, 60 min. P17405. 340,000 compounds, 0.006% hits. Potency, µM (top dose mostly 57.5 µM), for the others: at the top dose activity change, negative = inhibition, actives largely listed as inhibitors. AID 504937; further: potency means the concentration at half of the fitted maximal effect
Target sequence (P17405 47-631 limits assumed): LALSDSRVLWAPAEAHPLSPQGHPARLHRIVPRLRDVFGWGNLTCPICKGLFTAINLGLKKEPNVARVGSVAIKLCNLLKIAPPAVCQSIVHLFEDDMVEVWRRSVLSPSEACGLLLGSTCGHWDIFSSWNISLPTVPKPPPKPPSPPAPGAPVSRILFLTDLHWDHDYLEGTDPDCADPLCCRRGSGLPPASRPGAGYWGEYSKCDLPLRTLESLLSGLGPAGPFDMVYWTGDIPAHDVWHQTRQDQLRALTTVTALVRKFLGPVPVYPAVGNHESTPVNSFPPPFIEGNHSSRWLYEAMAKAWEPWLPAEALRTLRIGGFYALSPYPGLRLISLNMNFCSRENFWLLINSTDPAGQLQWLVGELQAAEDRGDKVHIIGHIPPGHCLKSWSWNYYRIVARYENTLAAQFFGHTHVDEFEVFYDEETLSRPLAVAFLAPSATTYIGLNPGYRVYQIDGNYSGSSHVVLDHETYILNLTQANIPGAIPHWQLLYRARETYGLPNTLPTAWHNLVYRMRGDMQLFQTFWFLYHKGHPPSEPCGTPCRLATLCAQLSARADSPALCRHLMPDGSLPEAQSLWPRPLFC
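Human placenta-derived ASM preincubated with compound 10 min at room temperature, then reacted with 9 uM (final) fluorogenic HMU-PC substrate for 60 min at 37 C. Stop solution raises pH to 10; fluorescence read at Ex 386/Em 447 nm.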
TGFb inhibitor = blocks TGF-b signaling | Potency, µM (titrated, usually from 46.1 µM), for inactives: at the top dose activity, negative = inhibition, usual class: inhibitors | 410,000 compounds, 1.2% hits | HepG2 CAGA-GFP TGF-b/SMAD3 reporter, GFP fluorescence, 18 h; TGF-beta stimulated, 500 pg/mL final; further: potency means the concentration at half of the fitted maximal effect; on the % scale 0 is the no-effect control and ±100 the full control effect; nearly all actives have a fitted effect of over 65% in size
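Smad-responsive CAGA-GFP expression was quantified in HEPG2 cells exposed to compounds and 500 pg/mL final TGF-beta for 18 h at 37 degrees C; unstimulated wells defined full inhibition.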
HepG2 viability = kills HepG2 cells in TGF-b inhibitor counter-screen; HepG2 CAGA-GFP viability, ATP luminescence, 18 h; Potency, µM (top dose mostly 46.1 µM), for inactives: at the top dose activity change, negative = cytotoxicity, hits mostly cytotoxic; 410,000 compounds, 0.76% hits; AID 588856; further: potency means the concentration at half of the fitted maximal effect
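CellTiter-Glo luminescence gave cytotoxicity after 18 hours at 37 degrees C. The cells were HepG2 CAGA-GFP in 1% FBS DMEM, stimulated with 500 pg/mL TGF-beta after compound addition. %Activity was normalised to no-cell wells (complete cell-killing) and DMSO (no toxicity), and curves were fitted and classified.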
DT40 TDP1 no CPT = qHTS for Inhibitors of human tyrosyl-DNA phosphodiesterase 1 (TDP1): qHTS in cells in absence of CPT; AID 686978, 2013; Potency, µM (titrated, usually from 46.2 µM), for the others: at the highest dose activity change, negative = growth inhibition, actives largely listed as inhibitors; DT40 Tdp1-/- hTDP1 cells, no CPT, ATP luminescence, 48 h; 420,000 compounds, 15% hits; further: potency means the concentration at half of the fitted maximal effect; on the % scale 0 is the no-effect control and ±100 the full control effect; nearly all actives have a fitted effect of over 55% in size
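Cells were dispensed at 400 per well, compounds added by pin tool, plates incubated ≥48 hr at 37 °C, then CellTiter-Glo added for 30 min at room temperature before luminescence reading. Line: DT40 Tdp1-/- complemented with hTDP1; camptothecin omitted.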
Starred values were filed as active, the others as inactive; i = inactive; ? = inconclusive; nt = no result shown. Most compounds without a hit are left out; they make up all but 19% or so of the library. Unless noted, the call rests on the fitted dose curve; in most records, active means well fitted curve in the direction sought with a large enough effect; inconclusive means small, poorly fitted or top-dose-only effect, or another doubt; inactive means no such curve, though single readings can be large; an effect the other way counts as inactive or inconclusive.

SMILES	DT40 TDP1 CPT	IL-1B inflam inh	S-ASM inh	TGFb inhibitor	HepG2 viability	DT40 TDP1 no CPT
CCOc1ccc(-n2c(SCc3nc(-c4ccc(OC)cc4)no3)nnc2-c2ccncc2)cc1	?	nt	nt	?	-3%	?
CC(NC(=O)c1ccc(CSc2nc3ccncc3n2Cc2ccc(F)cc2)cc1)c1ccccc1 (stereo not given)	?	nt	nt	?	-29%	?
COc1cc(C(=O)NC2CCCNC2)cc(OC)c1OC (stereo not given)	1%	nt	nt	nt	nt	-3%
COc1ccc(NC(=O)c2sc3nc4n(c(=O)c3c2C)CCC4)cc1Cl	-18%	nt	nt	20%	0%	-20%
Fc1ccc(CN2CCN3CCCC3C2C2CCCCC2)cc1F (stereo not given)	23µM*	-29	9%	11%	-12%	18µM*
O=C(c1cc(C2CC2)nn1-c1ccccc1)N1CCN(Cc2ccccc2)CC1	?	-10	nt	-7%	-2%	?
CCc1ccc(-c2cc3c(N4CCN(c5ccccc5)CC4)nccn3n2)cc1	?	nt	nt	-16%	-14%	21µM*
NC(=O)C1(N2CCCCC2)CCN(c2ccc3nnc(-c4ccccc4)n3n2)CC1	-26%	-5	-3%	-2%	4%	?
CCOc1ccc2cc(-c3nnc(Nc4ccc(C)cc4)s3)c(=O)oc2c1	-3%	nt	nt	-7%	5%	-14%
Cc1ccc(CNC(=O)c2cc(-c3ccc(C)cc3)nc3n[nH]c(-c4cccc([N+](=O)[O-])c4)c23)cc1	12µM*	nt	nt	14%	-1%	?
CCOc1ccc(-c2cc(C(=O)NCc3ccc(OC)cc3)c3c(-c4ccc(F)cc4)[nH]nc3n2)cc1	0%	nt	nt	2%	-13%	0%
Clc1ccc(/C=N\Nc2ccccc2)cc1	-19%	30	-3%	2%	-8%	-26%
Cc1cccc(-c2cc3nc(C)c(C)c(NCCCn4ccnc4)n3n2)c1	?	nt	0%	?	-35%	15µM*
COC(=O)c1cccc2c1-c1ccccc1/C2=N\NC(N)=O	?	?	-5%	-20%	-31%	15µM*
C/C(=N\NC(=O)c1nnn(-c2nonc2N)c1CN(C)c1ccccc1)c1ccc(O)cc1	-7%	-11	-3%	-1%	-1%	1%
O=C(CCSc1nc(-c2ccc3c(c2)OCO3)cc(C(F)(F)F)n1)NCc1ccccc1	?	15	136%	-8%	-48%	15µM*
CC(=O)c1ccc(Nc2nc(C(N)CCc3ccccc3)cs2)cc1 (stereo not given)	?	?	nt	-11%	-20%	16µM*
COc1ccc(OC)c(/C=N/Nc2cc(C)nc(N3CCOCC3)n2)c1	?	11	38%	0%	-3%	16µM*
CCOC(=O)N(NC(=O)C(O)(C(C)C)C(C)C)c1ccccc1	0%	5	2%	-4%	-9%	-11%
Cc1nnc(C)c2c(C)n(-c3ccccc3N)c(C)c12	21µM*	-3	18%	-2%	-18%	?
O=C(CSc1ccc(Cl)cc1)Nc1cccc(-c2nc3ccccc3[nH]2)c1	9.2µM*	-9	6%	?	-14%	10µM*
C[C@H]1COC(=O)[C@H](CC(=O)OC(C)(C)C)C/C=C\C[C@@H](CC(=O)NCCO)C(=O)N1	-22%	16	15%	-7%	-29%	-13%
CCOc1ccc2oc(=O)cc(CN3CCN(c4ccc(OC)cc4)CC3)c2c1	?	nt	nt	-22%	-44%	21µM*
COCCc1ccc(OC2(C)CCN(Cc3cccc(OC)c3OC)C2)cc1 (stereo not given)	?	12	nt	2%	-4%	-11%
O=C(COc1ccc(NS(=O)(=O)c2ccc(F)cc2)cc1)N1CCOCC1	-2%	-11	6%	4%	1%	-21%
SMILES	DT40 TDP1 CPT	IL-1B inflam inh	S-ASM inh	TGFb inhibitor	HepG2 viability	DT40 TDP1 no CPT
COc1ccc(C2C=C(c3ccccc3)Nc3nc(NS(=O)(=O)c4ccccc4)nn32)cc1 (stereo not given)	?	nt	nt	24%	-11%	?
COc1ccc(OC(=O)c2nc(SCc3ccc(C)cc3)ncc2Cl)cc1	?	nt	nt	-24%	-22%	-13%
CN1C(=O)c2ccc(NC(=O)c3ccc(N4CCCCC4)c([N+](=O)[O-])c3)cc2C1=O	23µM*	29	-17%	-15%	0%	?
COc1ccccc1N1C(=N)S/C(=C\c2ccc(-c3ccccc3C(=O)O)o2)C1=O	-2%	16	-2%	-3%	-2%	-14%
CC(C(=O)NCC1CCCO1)c1ccc([N+](=O)[O-])cc1 (stereo not given)	13%	-14	3%	-6%	7%	-2%
Cc1cccc(N2CCN(C(=O)c3cccc(N4C(=O)C5C6C=CC(C6)C5C4=O)c3)CC2C)c1 (stereo not given)	13µM*	11	-3%	-15%	-10%	21µM*
COc1cccc(OC)c1C(=O)NC(C)C12CC3CC(CC(C3)C1)C2 (stereo not given)	?	14	1%	-20%	-24%	?
COc1cccc(-c2nc(-c3ccccn3)no2)c1	?	17	2%	6%	10µM*	?
C=CS(=O)(=O)c1ccc(Oc2ccc(S(=O)(=O)C=C)cc2)cc1	2.3µM*	-105*	2%	0%	3.2µM*	2.3µM*
Cn1cnc([N+](=O)[O-])c1Sc1ccncn1	-28%	-5	nt	?	-21%	13µM*
CCN(CCCNC(=O)c1nn(-c2ccc(C)cc2)c(=O)c2c1c1ccccc1n2C)c1ccccc1	?	nt	nt	3%	-7%	?
Cc1ccc(/C=N/NC(=O)c2ccc3c(c2)OCCO3)s1	21µM*	16	2%	-1%	-13%	21µM*
CCOc1ccc(C2c3[nH]c4ccccc4c3CCN2C(=O)CCc2ccccc2)cc1 (stereo not given)	?	nt	nt	2%	-7%	?
c1nc(CCO[C@H]2CCCCO2)cc2cc3c(cc12)OCO3	?	7	4%	10%	-15%	?
COc1ccccc1N1CCN(S(=O)(=O)CCNC(=O)Cc2ccc(F)cc2)CC1	21µM*	-4	2%	-23%	2%	?

From PubChem BioAssay
